ELG1 genotoxic – qHTS screen for small molecules that induce genotoxicity in human embryonic kidney (HEK293T) cells expressing luciferase-tagged ELG1; HEK293T ELG1-luciferase reporter, luminescence, 16 h; Potency, µM (top dose mostly 46 µM), hits mostly activators; 330,000 compounds, 1.3% hits; AID 504466, 2011; further: nearly all actives have a fitted effect of over 60% in size
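DMSO vehicle served as control against compound-treated ELG1-luciferase HEK293T cells; exposure lasted 16 hr at 37 °C and 5% CO2, followed by ONE-Glo luminescence detection after 30 min.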
KinaseGlo FLuc – Counterscreen for Luciferase (Kinase-Glo TM) Inhibition; Luciferin 4-monooxygenase (Photuris pensylvanica), Q27757; Kinase-Glo luciferase, ATP luminescence, 8 min; Potency, µM (top dose mostly 38.3 µM), usual class: inhibitors; 200,000 compounds, 0.28% hits; AID 1379, 2008; further: nearly all actives have a fitted effect of over 60% in size
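Recombinant Kinase-Glo luciferase, 10 uM ATP (linear range), luciferin; imidazole pH 7.2 / KCl / MgCl2 / Tween / BSA buffer; 8 min RT; luminescence.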
FLuc counter – qHTS profiling assay for firefly luciferase inhibitor/activator using purifed enzyme and Km concentrations of substrates (counterscreen for miR-21 project) | Luciferin 4-monooxygenase (Photinus pyralis), P08659 | purified FLuc, Km substrates, luminescence inhibition | Potency, µM (titrated, usually from 57.5 µM), actives largely listed as inhibitors | 360,000 compounds, 6.9% hits | AID 588342, 2011; further: nearly all actives have a fitted effect of over 55% in size
Target sequence (P08659 whole entry, looked up): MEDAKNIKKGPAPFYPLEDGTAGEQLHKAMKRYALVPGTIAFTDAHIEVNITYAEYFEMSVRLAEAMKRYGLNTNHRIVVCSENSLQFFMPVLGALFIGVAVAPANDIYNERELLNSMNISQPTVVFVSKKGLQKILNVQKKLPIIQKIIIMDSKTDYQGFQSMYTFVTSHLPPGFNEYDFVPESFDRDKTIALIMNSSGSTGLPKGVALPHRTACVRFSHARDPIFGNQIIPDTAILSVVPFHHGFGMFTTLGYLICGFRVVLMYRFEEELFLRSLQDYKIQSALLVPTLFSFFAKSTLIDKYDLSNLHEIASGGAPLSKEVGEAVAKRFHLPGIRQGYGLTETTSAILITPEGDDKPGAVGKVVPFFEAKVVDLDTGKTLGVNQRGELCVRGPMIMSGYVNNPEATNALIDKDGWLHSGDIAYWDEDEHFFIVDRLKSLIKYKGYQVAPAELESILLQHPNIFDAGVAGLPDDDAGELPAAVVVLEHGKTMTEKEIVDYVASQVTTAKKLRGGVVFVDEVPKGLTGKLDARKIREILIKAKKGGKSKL
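Purified P. pyralis luciferase, 10 nM final, with Km-level 10 uM D-luciferin and 10 uM ATP in 50 mM Tris acetate pH 7.5, 10 mM Mg acetate, 0.01% Tween-20, 0.05% BSA; 6-point qHTS titration about 60 µM downward; luminescence read.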
SMN2 splice up – qHTS Assay for Enhancers of SMN2 Splice Variant Expression; HEK293 SMN2-luciferase splicing reporter, luminescence, 30-36 h; Potency, µM (doses to about 46.1 µM), usual class: activators; 210,000 compounds, 2.8% hits; further: nearly all actives have a fitted effect of over 55% in size
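qHTS luciferase splicing reporter: luminescence rises when SMN2 exon 7 is included in transfected HEK293 cells. Compound exposure lasted 30-36 h at 37C, with 4.5 mM final sodium butyrate as control, followed by a ONE-Glo read.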
Rab9 promoter act – qHTS Assay for Rab9 Promoter Activators; AID 485297, 2010; Huh7 Rab9 promoter-luciferase reporter, luminescence, 24 h; 320,000 compounds, 2.8% hits; Potency, µM (doses to about 9.22 µM), usual class: activators; further: nearly all actives have a fitted effect of over 60% in size
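Rab9 promoter-driven luciferase in stably transfected Huh7 cells; 1500 cells/well rested 2 h, exposed to compound in DMSO for 24 h at 37 °C, 5% CO2. Luminescence read 10 min after adding luciferase reagent at ambient temperature.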
NPC1 prom act – qHTS Assay for NPC1 Promoter Activators | Huh7 NPC1 promoter luciferase reporter, 24 h | Potency, µM (series often up to 9.22 µM), actives largely listed as activators | 320,000 compounds, 2.4% hits | AID 485313, 2010; further: nearly all actives have a fitted effect of over 60% in size
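Huh7 reporter cells (NPC1 promoter driving luciferase) are dosed with compound for 24 h at 37 °C, 5% CO2; luciferase detection reagent is then added and luminescence measured after 10 min at ambient temperature.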
Numbers stand for hits; i = inactive; ? = inconclusive; nt = not tested or not shown; [ ] = dose if it differs, or a comment. A selection: hits, their analogues and other compounds. The true share with any hit is near 7.4%. The call rests on the fitted dose curve; in most records, active means well fitted curve in the direction sought with a large enough effect; inconclusive means small, poorly fitted or top-dose-only effect, or another doubt; inactive means no such curve, though single readings can be large; an effect the other way counts as inactive or inconclusive.

SMILES	ELG1 genotoxic	KinaseGlo FLuc	FLuc counter	SMN2 splice up	Rab9 promoter act	NPC1 prom act
Cc1ccc(CNC(=O)C(C)n2nc(C)c3sc4ccccc4c3c2=O)cc1 (configuration not stated)	nt	nt	13.5µM	nt	nt	nt
COc1ccc(NC(=O)Cn2c(=O)n(C(C)C)c(=O)c3oc4ccccc4c32)cc1Cl	nt	nt	i	nt	nt	nt
Cc1ccc(/C=N\Nc2nc3ccc(Cl)cc3[nH]2)o1	i	i	8.5µM	?	4.5µM	2.5µM
COc1ccc(-c2coc3cc(OC4OC(CO)C(O)C(O)C4O)cc(O)c3c2=O)cc1 (configuration not stated)	?	i	?	nt	2.8µM	2.8µM
CC(C)(C)c1ccc(C(=O)Nc2nnc(C3=COCCO3)o2)cc1	i	nt	21µM	nt	i	i
COc1ccc(C(=O)Nc2ccccc2C(=O)NCc2cccnc2)cc1OC	i	nt	i	nt	i	i
CCOCc1nnc(NC(=O)c2cccc(OC)c2)s1	i	i	?	?	i	i
COc1ccc(S(=O)(=O)NCc2ccc3c(c2)CCN3C(C)=O)cc1OC	nt	nt	i	nt	nt	nt
c1ccc2cc(NCNc3ccc4ccccc4c3)ccc2c1	nt	i[7.66 µM]	nt	i[9.22 µM]	nt	nt
COc1cc(NC(=S)NC(=O)c2ccco2)ccc1NC(=O)C(C)C	i	i	?	i	i	i
CCc1nnc2c(N3CCN(c4cccc(C(F)(F)F)c4)CC3)nc3ccccc3n12	nt	nt	i	nt	nt	nt
CCOC(=O)CC1=NN(c2ccccc2)C(=O)C1	i	i	i	i	i	i
CN1C(=O)C2(Oc3ccccc3C3CC(c4ccccc4)=NN32)c2ccccc21 (configuration not stated)	i	i	?	i	i	i
CC(=O)c1cccc(NC(=O)c2c(N3CCCC3=O)c3cc(F)ccc3n2C)c1	nt	nt	i	nt	nt	nt
Cc1oc2ccc(O)c(CN3CCCC(C)C3)c2c1C(=O)Nc1ccccc1 (configuration not stated)	nt	nt	i	i	nt	nt
CCn1cc(C(=O)N2CCN(c3ccc(F)cc3)CC2)c(=O)c2cc(S(=O)(=O)N3CCOCC3)ccc21	nt	nt	i	i	nt	nt
O=C(CCC1N=C2c3ccccc3N=C(SCc3ccc(F)cc3)N2C1=O)NC1CCCCC1 (configuration not stated)	nt	nt	i	nt	nt	nt
Cc1cccc(Cc2cnc(NC(=O)c3ccc(C)o3)s2)c1	5.8µM	i	9.5µM	i	?	?
Cc1oc(-c2ccoc2)nc1CN(CC1CCC(=O)N1)C(C)C (configuration not stated)	i	i	i	nt	i	i
O=C(N/N=C/c1ccc([N+](=O)[O-])o1)c1cc(-c2cccc(Br)c2)nc2ccccc12	i	i	4.8µM	i	i	i
O=C(NC(C(=O)c1ccccc1)N1CCCCCC1)c1ccco1 (configuration not stated)	i	i	i	i	i	i
Cc1nn(-c2ccccc2)c(C)c1/C=N/NC(=O)c1cc(O)cc(O)c1	i	nt	19µM	nt	i	i
Cc1cccc(-c2cc3nc(C)cc(C)n3n2)c1	?	i	6.7µM	nt	0.45µM	0.4µM
CNC(=S)N/N=C/c1ccc(-c2ccc(Cl)c([N+](=O)[O-])c2)o1	i	i	i	nt	i	i
Cc1c(CC(=O)O)c(=O)oc2cc(OCc3ccc(Cl)cc3)ccc12	i	nt	8.5µM	nt	i	i
SMILES	ELG1 genotoxic	KinaseGlo FLuc	FLuc counter	SMN2 splice up	Rab9 promoter act	NPC1 prom act
CC(=O)c1sc(NC(=O)c2ccc(Br)o2)nc1C	16µM	nt	19µM	nt	i[1.84 µM]	?
CCOc1cccc(/C=N/NC(=O)c2cc(-c3cccn3C)n[nH]2)c1O	?	i	15µM	nt	i	i
CCOc1ccc(NC(=O)CC2C(=O)N(c3ccccc3)C(=O)N2C2CCCC2)cc1 (configuration not stated)	nt	nt	i	nt	nt	nt
Cc1ccc(NC(=O)CCN2CCN(CCO)CC2)cc1C	nt	nt	i	i	nt	nt
CCOC(=O)c1ccc(NC(=O)c2cc(S(=O)(=O)N3CCOCC3)ccc2O)cc1	i	i	15µM	i	i	i
COc1cc(/C=N/NC(=S)N/N=C/c2cc(OC)c(OC)c(OC)c2)cc(OC)c1OC	?	i	0.21µM	4.5µM	i	i
CCN(CC)c1ccc(/C=C2\SC(=O)N(C(C)C)C2=O)o1	i	nt	19µM	nt	i	i
CCCCn1c(NC(=O)c2ccccc2)nc2ccccc21	i	i	?	i	i	i
CCOc1ccc(NC(=O)/C(C#N)=C/c2cn(CC(=O)O)c3ccccc23)cc1	i	nt	19µM	nt	i	i
CC1CCN(C(=O)c2cc(-c3ccco3)on2)CC1	16µM	nt	13µM	nt	2.8µM	1.8µM
CCOc1cnc(-c2c(-c3c(Cl)cccc3Cl)noc2C)o1	i	i	i	i	i	i
COc1ccccc1N1CCN(C(=O)c2ccc(-c3ccccc3)cc2)CC1	i	nt	24µM	nt	i	i
Cn1c(COc2ccc(F)cc2)nc2ccccc21	?	nt	13µM	nt	3.5µM	2.5µM
COc1ccc(-c2nc3cnc(N4CCNCC4)nc3n(C3CC3)c2=O)cc1	nt	i	nt	i	nt	nt
CCOc1ccc(N(CC)S(=O)(=O)N2CCCC(C(=O)NCc3ccccc3Cl)C2)cc1 (configuration not stated)	nt	nt	i	nt	nt	nt
Cc1ccc(NC(=O)c2ccc(OC(=O)c3ccco3)cc2)cc1	8.2µM	i	i	13µM	2.8µM	2µM
Cc1cc(C)cc(-n2cccc2/C=C2/C(=N)N3C(=NC2=O)SN=C3S(C)(=O)=O)c1	i	i	13µM	i	i	i
O=C(Cc1ccc(Br)cc1)N1CCCC1	i	nt	i	nt	i	i
Cc1ccccc1OCc1nc2ccccc2n1C	?	nt	8.5µM	nt	4µM	3.2µM
O=C(CCC1N=C2c3ccccc3N=C(SCc3ccc(Cl)cc3)N2C1=O)NC1CCCCC1 (configuration not stated)	nt	nt	i	i	nt	nt
O=c1oc2ccccc2cc1-c1nc2ccccc2o1	?	?	3µM	?	2.8µM	3.5µM
CC#C[C@]1(O)CC[C@H]2C3CCC4=CC(=O)CCC4=C3[C@@H](c3ccc(N(C)C)cc3)C[C@@]21C (some centres not stated)	nt	i	nt	i	nt	nt
CNc1nc(-c2ccc([N+](=O)[O-])cc2)cs1	i	i	12µM	i	?	?
c1ccc(Nc2nc3ccccc3n3cnnc23)cc1	i	i	i	i	i	i
Cc1ccc2nc3c(cc(C#N)c(=O)n3-c3nnc(SCc4ccc(F)cc4)s3)c(=O)n2c1	nt	nt	i	i	nt	nt
COc1ccccc1-c1ccc(NC2CCCCC2)nn1	?	i	7.57µM	10µM	?	?
CN(C)S(=O)(=O)c1ccc(-c2ccccc2)cc1	i	i	i	i	i	i
Cc1c(Cc2ccccc2)c(=O)oc2cc(OC(=O)c3ccccc3)ccc12	i	i	?	i	i	i
CC(C)Oc1ccc(C(=O)Nc2nc3c(s2)CC(C(C)(C)C)CC3)cc1 (configuration not stated)	nt	nt	i	nt	nt	nt
